The supplement of paper PMC10849652
Targets with a hit are over-represented here; the source holds about 8,800 in all. About 0.5% of all pairs of compound and target were hits. Values without a mark were called inactive.

How the values were obtained:
Experiment in all cases: log2 fold change, soluble protein after heating vs DMSO (PISA); higher = thermal stabilisation; K562 lysate, 10 uM; active = over 0.2 and 3.5 SD of the protein, either way, in both replicates (recomputed)
[1] = compound: C1=CC=C(C=C1)[C@H](COC2=CC3=C(C=C2)NC(=O)N3)NC(=O)C4=CC=CN(C4=O)CC5=CC(=C(C=C5)F)F
In short: (§1)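 Values give the log-two fold change in thermal stability against solvent controls, from duplicates. Crude K562 extract at 1 mg/mL protein, made by dounce homogenisation in PBS pH 7.4 with 1 mM MgCl2, was treated with 10 μM compound for 30 min. After 3 min heating across 48°C-58°C, aliquots were pooled, adjusted to 0.5% NP-40 at 4°C and centrifuged at 21,000xg for 90 min. The supernatant was measured by TMTpro 16plex LC-MS/MS with channel sums equalised.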

[2] = compound: CC1=C(SC2=C1C(=N[C@H](C3=NN=C(N32)C)CC(=O)N)C4=CC=C(C=C4)Cl)C
In short: as §1

[3] = compound: CC1=C2C(=CC=C1)N=C(N(C2=O)C3=CC=CC=C3C)CN4C=NC5=C(N=CN=C54)N
In short: as §1

[4] = compound: Cc1sc2c(c1C)C(c1ccc(Cl)cc1)=N[C@@H](CC(=O)OC(C)(C)C)c1nnc(C)n1-2
In short: as §1

[5] = compound: c1ccc([C@@H]2C[C@H]2NC2CCNCC2)cc1
In short: as §1

UniProt A6NHL2, sequence (A6NHL2 whole entry, looked up): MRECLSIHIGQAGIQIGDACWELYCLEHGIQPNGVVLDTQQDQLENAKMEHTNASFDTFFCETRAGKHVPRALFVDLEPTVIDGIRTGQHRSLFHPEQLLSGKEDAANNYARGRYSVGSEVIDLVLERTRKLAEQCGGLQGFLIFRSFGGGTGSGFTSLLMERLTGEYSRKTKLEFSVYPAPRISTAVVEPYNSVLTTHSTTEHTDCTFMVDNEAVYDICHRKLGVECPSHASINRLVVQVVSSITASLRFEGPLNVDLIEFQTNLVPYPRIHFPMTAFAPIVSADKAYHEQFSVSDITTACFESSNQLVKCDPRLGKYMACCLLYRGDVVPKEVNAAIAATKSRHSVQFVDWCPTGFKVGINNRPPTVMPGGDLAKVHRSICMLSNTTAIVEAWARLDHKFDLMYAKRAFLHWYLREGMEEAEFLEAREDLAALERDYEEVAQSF
UniProt Q9UKI8, sequence (Q9UKI8 whole entry, looked up): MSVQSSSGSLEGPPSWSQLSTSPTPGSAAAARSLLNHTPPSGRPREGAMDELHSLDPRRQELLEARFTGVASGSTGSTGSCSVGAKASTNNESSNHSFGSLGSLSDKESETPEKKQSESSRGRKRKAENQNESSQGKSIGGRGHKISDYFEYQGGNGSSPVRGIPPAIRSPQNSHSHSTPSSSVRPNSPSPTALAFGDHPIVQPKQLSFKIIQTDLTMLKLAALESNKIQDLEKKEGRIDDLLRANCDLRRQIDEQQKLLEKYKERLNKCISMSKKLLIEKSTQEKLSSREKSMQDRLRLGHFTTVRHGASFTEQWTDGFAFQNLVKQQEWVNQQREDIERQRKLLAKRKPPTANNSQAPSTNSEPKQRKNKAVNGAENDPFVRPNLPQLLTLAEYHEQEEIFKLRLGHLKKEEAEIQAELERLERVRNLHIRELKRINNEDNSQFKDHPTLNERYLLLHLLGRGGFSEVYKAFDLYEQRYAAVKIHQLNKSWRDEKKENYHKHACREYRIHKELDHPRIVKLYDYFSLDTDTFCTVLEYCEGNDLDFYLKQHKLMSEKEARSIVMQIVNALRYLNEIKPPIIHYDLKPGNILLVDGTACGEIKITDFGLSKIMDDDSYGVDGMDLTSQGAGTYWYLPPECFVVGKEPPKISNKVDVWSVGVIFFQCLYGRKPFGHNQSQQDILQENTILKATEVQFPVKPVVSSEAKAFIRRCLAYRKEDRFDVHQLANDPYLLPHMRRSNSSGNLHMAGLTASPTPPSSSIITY
UniProt Q96DX7, sequence (Q96DX7 whole entry, looked up): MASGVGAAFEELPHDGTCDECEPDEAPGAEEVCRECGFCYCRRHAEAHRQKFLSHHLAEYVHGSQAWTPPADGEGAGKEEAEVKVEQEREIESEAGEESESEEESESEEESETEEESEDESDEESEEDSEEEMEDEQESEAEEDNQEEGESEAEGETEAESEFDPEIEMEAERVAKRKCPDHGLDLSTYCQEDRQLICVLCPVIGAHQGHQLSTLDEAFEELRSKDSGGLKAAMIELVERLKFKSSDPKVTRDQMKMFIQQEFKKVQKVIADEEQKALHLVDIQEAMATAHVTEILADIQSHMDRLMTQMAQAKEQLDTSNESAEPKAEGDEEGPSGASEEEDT
UniProt Q96CW5, sequence (Q96CW5 whole entry, looked up): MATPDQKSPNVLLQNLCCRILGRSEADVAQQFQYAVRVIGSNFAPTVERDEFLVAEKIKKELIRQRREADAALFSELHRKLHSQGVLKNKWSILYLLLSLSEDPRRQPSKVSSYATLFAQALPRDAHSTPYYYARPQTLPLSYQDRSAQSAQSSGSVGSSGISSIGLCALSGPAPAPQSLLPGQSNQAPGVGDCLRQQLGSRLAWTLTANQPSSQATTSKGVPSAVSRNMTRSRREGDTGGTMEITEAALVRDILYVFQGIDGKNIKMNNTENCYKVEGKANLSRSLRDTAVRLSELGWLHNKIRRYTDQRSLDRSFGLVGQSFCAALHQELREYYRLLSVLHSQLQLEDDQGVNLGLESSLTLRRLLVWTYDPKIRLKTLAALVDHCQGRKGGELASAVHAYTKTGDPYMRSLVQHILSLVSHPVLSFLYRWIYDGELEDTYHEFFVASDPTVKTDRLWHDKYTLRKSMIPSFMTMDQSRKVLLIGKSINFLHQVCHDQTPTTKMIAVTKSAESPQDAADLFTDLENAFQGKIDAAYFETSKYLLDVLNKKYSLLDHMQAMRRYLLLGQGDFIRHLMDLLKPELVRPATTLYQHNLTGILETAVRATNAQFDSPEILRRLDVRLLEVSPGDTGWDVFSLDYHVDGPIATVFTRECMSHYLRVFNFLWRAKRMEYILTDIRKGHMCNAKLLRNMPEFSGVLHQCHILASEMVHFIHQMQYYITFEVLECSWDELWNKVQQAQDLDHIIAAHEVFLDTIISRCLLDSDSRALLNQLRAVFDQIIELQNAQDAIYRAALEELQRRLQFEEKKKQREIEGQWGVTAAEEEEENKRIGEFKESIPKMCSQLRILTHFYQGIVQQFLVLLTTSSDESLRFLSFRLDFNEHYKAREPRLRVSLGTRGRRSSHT
UniProt Q5T6F2, sequence (Q5T6F2 whole entry, looked up): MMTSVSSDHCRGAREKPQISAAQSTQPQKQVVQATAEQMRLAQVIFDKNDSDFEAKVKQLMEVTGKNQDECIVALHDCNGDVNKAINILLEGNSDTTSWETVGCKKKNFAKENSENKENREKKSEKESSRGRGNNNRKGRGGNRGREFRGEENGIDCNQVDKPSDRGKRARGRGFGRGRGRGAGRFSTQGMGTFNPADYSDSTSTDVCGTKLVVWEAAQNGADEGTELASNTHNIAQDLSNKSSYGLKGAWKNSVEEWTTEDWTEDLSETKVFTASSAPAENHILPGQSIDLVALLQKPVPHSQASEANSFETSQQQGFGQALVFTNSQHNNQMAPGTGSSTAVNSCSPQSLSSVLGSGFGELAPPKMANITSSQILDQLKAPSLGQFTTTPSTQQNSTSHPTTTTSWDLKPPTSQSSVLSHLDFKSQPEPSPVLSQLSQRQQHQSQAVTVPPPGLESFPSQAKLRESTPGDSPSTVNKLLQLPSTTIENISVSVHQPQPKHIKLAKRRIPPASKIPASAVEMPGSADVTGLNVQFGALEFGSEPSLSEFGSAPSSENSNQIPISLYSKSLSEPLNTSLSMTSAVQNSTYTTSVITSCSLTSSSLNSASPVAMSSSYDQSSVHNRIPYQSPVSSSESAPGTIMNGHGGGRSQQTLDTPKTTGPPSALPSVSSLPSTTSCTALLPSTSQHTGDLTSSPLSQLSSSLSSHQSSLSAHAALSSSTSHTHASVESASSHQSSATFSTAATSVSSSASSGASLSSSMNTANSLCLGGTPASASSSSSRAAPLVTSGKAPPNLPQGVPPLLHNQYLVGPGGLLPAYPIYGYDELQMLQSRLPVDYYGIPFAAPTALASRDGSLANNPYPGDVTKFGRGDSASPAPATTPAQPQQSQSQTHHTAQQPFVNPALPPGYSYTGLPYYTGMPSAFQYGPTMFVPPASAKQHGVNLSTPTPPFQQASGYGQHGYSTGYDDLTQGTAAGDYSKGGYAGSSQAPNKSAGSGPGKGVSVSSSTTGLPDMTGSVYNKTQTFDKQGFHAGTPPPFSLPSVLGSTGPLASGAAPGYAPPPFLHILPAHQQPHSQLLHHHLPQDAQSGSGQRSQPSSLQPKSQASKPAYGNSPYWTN
UniProt Q15628, sequence (Q15628 whole entry, looked up): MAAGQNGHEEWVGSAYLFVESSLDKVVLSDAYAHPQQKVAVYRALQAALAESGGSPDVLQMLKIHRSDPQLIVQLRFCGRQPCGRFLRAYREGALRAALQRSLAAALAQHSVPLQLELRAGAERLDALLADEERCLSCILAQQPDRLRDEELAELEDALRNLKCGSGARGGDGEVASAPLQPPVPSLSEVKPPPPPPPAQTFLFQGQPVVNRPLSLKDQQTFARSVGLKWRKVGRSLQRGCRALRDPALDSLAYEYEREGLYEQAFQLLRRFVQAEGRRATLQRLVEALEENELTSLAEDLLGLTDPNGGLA
UniProt Q8N511, sequence (Q8N511 whole entry, looked up): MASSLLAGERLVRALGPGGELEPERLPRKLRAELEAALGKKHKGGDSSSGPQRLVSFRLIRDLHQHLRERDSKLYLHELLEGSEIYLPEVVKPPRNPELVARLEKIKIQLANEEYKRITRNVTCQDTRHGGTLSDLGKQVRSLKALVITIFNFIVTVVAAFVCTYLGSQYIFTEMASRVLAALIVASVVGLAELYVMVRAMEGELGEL
UniProt Q9NNW7, sequence (Q9NNW7 whole entry, looked up): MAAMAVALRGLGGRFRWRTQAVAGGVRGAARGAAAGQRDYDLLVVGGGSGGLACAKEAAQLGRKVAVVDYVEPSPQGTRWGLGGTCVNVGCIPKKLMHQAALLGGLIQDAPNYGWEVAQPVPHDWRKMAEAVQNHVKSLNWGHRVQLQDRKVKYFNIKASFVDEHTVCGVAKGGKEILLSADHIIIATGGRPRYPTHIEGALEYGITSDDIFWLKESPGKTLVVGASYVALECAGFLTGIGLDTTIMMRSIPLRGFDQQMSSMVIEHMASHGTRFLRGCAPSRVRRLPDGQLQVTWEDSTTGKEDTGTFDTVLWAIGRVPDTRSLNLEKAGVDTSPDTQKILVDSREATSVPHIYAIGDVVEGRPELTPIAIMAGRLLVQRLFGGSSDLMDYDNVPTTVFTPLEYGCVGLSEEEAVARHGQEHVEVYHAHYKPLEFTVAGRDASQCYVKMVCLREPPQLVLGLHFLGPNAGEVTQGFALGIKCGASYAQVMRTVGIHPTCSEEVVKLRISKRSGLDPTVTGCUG
UniProt Q14CS0, sequence (Q14CS0 whole entry, looked up): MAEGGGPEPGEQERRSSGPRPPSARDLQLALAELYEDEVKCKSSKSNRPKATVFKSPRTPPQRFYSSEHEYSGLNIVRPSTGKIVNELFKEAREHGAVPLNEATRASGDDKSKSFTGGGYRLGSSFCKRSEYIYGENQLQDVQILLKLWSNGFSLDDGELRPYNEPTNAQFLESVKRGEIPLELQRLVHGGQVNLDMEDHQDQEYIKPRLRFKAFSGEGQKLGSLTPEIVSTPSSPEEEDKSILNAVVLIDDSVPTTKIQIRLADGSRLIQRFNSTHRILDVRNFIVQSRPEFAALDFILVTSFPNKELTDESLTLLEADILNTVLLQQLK

| Target | log2 fold change [1] | log2 fold change [2] | log2 fold change [3] | log2 fold change [4] | log2 fold change [5] |
| --- | --- | --- | --- | --- | --- |
| TMEM199 (UniProt Q8N511) | 0.005 | -0.002 | 0.07 | -0.046 | -0.029 |
| TUT4 (UniProt Q5TAX3) | -0.032 | -0.024 | 0.035 | 0.009 | -0.021 |
| TPP2 (UniProt Q5VZU9) | 0.004 | -0.117 | 0.001 | 0.034 | -0.08 |
| TBRG4 (UniProt Q969Z0) | -0.071 | 0.024 | 0.018 | 0.052 | 0.094 |
| TLE3 isoform 4 (UniProt Q04726) | 0.01 | -0.033 | 0.024 | 0.025 | 0.007 |
| UBE2H (UniProt P62256) | 0.024 | 0.02 | 0.012 | -0.046 | 0.095 |
| TTMP isoform 3 (UniProt Q5BVD1) | -0.051 | 0.091 | 0.135 | -0.148 | -0.498 |
| TUBGCP3 (UniProt Q96CW5) | -0.007 | -0.004 | 0.011 | 0.008 | 0.037 |
| TPP2 (UniProt P29144) | 0.006 | 0.008 | -0.002 | 0.039 | 0.025 |
| UBE3C (UniProt Q15386) | -0.027 | -0.04 | 0.127 | 0.066 | 0.039 |
| TRIM56 (UniProt Q9BRZ2) | -0.057 | -0.009 | 0.076 | 0.003 | 0.099 |
| TTI1 (UniProt O43156) | -0.004 | -0.011 | -0.004 | 0.034 | 0.051 |
| TMEM87B (UniProt Q96K49) | 0.529 (active) | 0.02 | 0.075 | 0.001 | 0.038 |
| TUBB (UniProt P07437) | 0.025 | 0.027 | -0.005 | 0.014 | -0.001 |
| TRIM65 (UniProt Q6PJ69) | 0.051 | -0.085 | -0.016 | 0.012 | 0.039 |
| TXNIP (UniProt Q9H3M7) | 0.056 | 0.005 | 0.029 | 0.016 | 0.087 |
| TRIP12 isoform 2 (UniProt Q14669) | -0.043 | 0.07 | -0.018 | 0 | 0.062 |
| TELO2 (UniProt Q9Y4R8) | -0.073 | -0.012 | -0.019 | 0.056 | 0.025 |
| TRIM33 isoform 2 (UniProt Q9UPN9) | 0.003 | 0.009 | 0.022 | 0.011 | 0.005 |
| TSFM (UniProt P43897) | 0.006 | 0.007 | 0.027 | 0.066 | -0.092 |
| TDRKH (UniProt Q9Y2W6) | -0.02 | -0.028 | 0.1 | 0.005 | -0.053 |
| UBL5 (UniProt Q9BZL1) | 0.063 | 0.008 | -0.06 | 0.005 | -0.167 |
| TRAPPC12 (UniProt Q8WVT3) | 0.005 | -0.016 | -0.023 | 0.003 | 0.015 |
| TRNAU1AP (UniProt Q9NX07) | -0.068 | -0.008 | 0.195 | -0.025 | -0.048 |
| TBC1D23 (UniProt Q9NUY8) | 0.007 | 0.01 | -0.017 | 0.016 | -0.024 |
| TNIK isoform 4 (UniProt Q9UKE5) | 0.015 | -0.002 | -0.017 | -0.032 | -0.076 |
| TRAPPC10 (UniProt P48553) | -0.014 | -0.015 | 0.033 | -0.004 | -0.012 |

| Target | log2 fold change [1] | log2 fold change [2] | log2 fold change [3] | log2 fold change [4] | log2 fold change [5] |
| --- | --- | --- | --- | --- | --- |
| TXNRD2 (UniProt Q9NNW7) | 0.023 | -0.015 | -0.048 | -0.042 | 0.006 |
| TGFBRAP1 (UniProt Q8WUH2) | -0.035 | 0.024 | 0 | 0.05 | -0.014 |
| TUBGCP5 (UniProt Q96RT8) | -0.209 | 0.088 | 0.039 | -0.093 | 0.071 |
| TK1 (UniProt K7ERV3) | -0.044 | 0.007 | -0.017 | -0.002 | -0.037 |
| TTC27 (UniProt Q6P3X3) | -0.039 | -0.021 | 0.028 | -0.019 | 0.032 |
| TLK1 isoform 2 (UniProt Q9UKI8) | 0.005 | -0.02 | -0.026 | -0.025 | -0.072 |
| TSPAN13 (UniProt O95857) | 0.076 | 0.025 | -0.048 | 0.187 | -0.131 |
| TIMM44 (UniProt O43615) | -0.062 | 0 | 0.034 | -0.035 | -0.003 |
| TUBAL3 (UniProt A6NHL2) | -0.034 | -0.051 | 0.045 | -0.189 | -0.255 |
| TPST2 (UniProt O60704) | -0.034 | 0.021 | -0.028 | -0.054 | -0.384 |
| TPM1 isoform 4 (UniProt P09493) | -0.008 | -0.012 | 0 | 0.003 | 0.056 |
| TBL3 (UniProt Q12788) | 0.024 | 0.003 | -0.014 | -0.014 | 0.014 |
| TBL2 (UniProt Q9Y4P3) | 0.01 | 0.057 | 0.033 | 0.039 | 0.071 |
| TRIM44 (UniProt Q96DX7) | 0.096 | -0.126 | -0.061 | -0.031 | 0.083 |
| TPM4 isoform 2 (UniProt P67936) | -0.059 | -0.012 | 0.02 | 0.053 | 0.1 |
| TUBA3C (UniProt P0DPH7) | 0.012 | 0.022 | 0.029 | -0.017 | -0.074 |
| UBXN2B (UniProt Q14CS0) | 0.028 | -0.03 | 0.019 | 0.042 | 0.014 |
| TCF3 (UniProt P15923) | -0.029 | 0.006 | -0.004 | -0.032 | -0.08 |
| TUBB4B (UniProt P68371) | 0.001 | 0.03 | 0.018 | 0.042 | 0.049 |
| UBAP2 (UniProt Q5T6F2) | -0.019 | -0.003 | -0.008 | -0.022 | -0.119 |
| TK1 (UniProt P04183) | 0.006 | 0.037 | -0.017 | -0.045 | -0.116 |
| TRADD (UniProt Q15628) | -0.051 | -0.016 | 0.112 | 0.05 | 0.033 |
| TUBA1C (UniProt Q9BQE3) | 0.043 | 0.03 | 0.023 | 0.003 | -0.006 |
| UGDH (UniProt O60701) | 0.003 | 0.001 | -0.004 | -0.056 | 0.026 |
| THADA (UniProt Q6YHU6) | -0.028 | -0.016 | 0.069 | 0.007 | 0.028 |
| TCF12 isoform 3 (UniProt Q99081) | 0.062 | -0.072 | 0.014 | -0.048 | -0.046 |
